The record followed here is ChEMBL document CHEMBL4513216, “Probing the Open Global Health Chemical Diversity Library for Multistage-Active Starting Points for Next-Generation Antimalarials” (ACS Infect Dis, 2020).

Among all 68,000 compounds or so, about 2,700 (4%) showed an effect of 50% or more. The entries come from a sample that favours strong results as a whole.

The test concerns Plasmodium berghei. Put plainly: Screen against P. berghei liver stage (PbLuc), transformed with Luciferase, at 2uM. The class given is functional, HepG2. The settings on record: tested at 2 uM.
Consider `OCC(O)CSCc1nnc(-c2cccc(F)c2)o1` (stereo not drawn), for which the INHIBITION stood at 10.23%. For the compound `CCc1ccc(NC(=O)N2C[C@@H]3C[C@H](C(=O)NC)[C@H](C2)O3)cc1`, the INHIBITION is reported as -56.73%.

For `COc1cccc2c1ccn2CCNC(C)=O`, the INHIBITION came to -7.17%.

As to `O=C(O)c1c(-c2cccnc2)ncc2c1CCN(CC1CCOC1)C2` (stereo not drawn), the INHIBITION is 21.13%. The value for `CC(C)c1nnc(N2C[C@H]3CC[C@@H](C2)N(Cc2ccccc2)C3)s1` was -23.49%. As to `CC(C)c1nccn1C1CCCN(C(=O)c2ccsc2)C1` (stereo not drawn), the INHIBITION was determined as -12.41%. On to `Cc1cc(C)nc(N2CCC(CNC(=O)c3cnccn3)CC2)n1`, for which the INHIBITION is 95.75%. For `NS(=O)(=O)Cc1ccc(CNC(=O)NCC2CCOC2)cc1` (stereo not drawn), the INHIBITION is -27.91%. In the case of `COC(=O)C1CCN(C(=O)NCC(C)Cc2cccs2)CC1` (stereo not drawn), the INHIBITION came to 55.39%.

Take `c1cc(-c2cnccn2)cc(-c2ccn(CCN3CCCC3)n2)c1`: the INHIBITION came to 6.07%. With `Cc1cccc(COC[C@H]2CC[C@H]3[C@H](CCN3Cc3ccco3)O2)n1`, the INHIBITION is listed as -22.82%. On to `CCN(Cc1ccoc1)C(=O)C1CCN(C(=O)OC(C)(C)C)C1` (stereo not drawn), for which the INHIBITION is 30.25%. Regarding `O=C(NCCCn1cccn1)N1CCCC1c1cccs1` (stereo not drawn), the INHIBITION was found to be -13.45%. On to `OC1(CNCCc2csc(-c3ccncc3)n2)CCCNC1` (stereo not drawn), for which the INHIBITION is recorded as 10.72%. In the case of `CCOc1ccc(S(=O)(=O)NCCCc2ccc(N(C)C)cc2)cc1F`, the INHIBITION amounted to 51.71%. As to `O=C(CC1=CCCCC1)N1CCC(Cn2cc(CCO)nn2)CC1`, the INHIBITION amounted to -8.21%.

With `O=C(NCc1ccco1)N1CCN(Cc2ccc3c(c2)CCO3)CC1`, the INHIBITION is recorded as 9.17%. As for `Cc1csc(N2CCCN(c3cc(C)nc(C)c3C#N)CC2)n1`, the INHIBITION was -20.21%. `CC(=O)N1CCN(C(=O)c2ccc3ccn(C)c3c2)CC1`: the INHIBITION came out at -58.53%. As to `O=C(c1cccc(CO)n1)N1CCCC1c1nc2cc(F)ccc2[nH]1` (stereo not drawn), the INHIBITION is listed as -20.6%. The value for `Cc1c(C(=O)NC2=NCCS2)cnn1-c1ccc(Br)cc1` was -23.27%. Next, `N[C@@H]1CCC[C@@H](Oc2ccc(F)cc2Oc2ccccc2)[C@@H]1O`: 61.99%; `Cc1cc(C)c(Cn2cncn2)cc1CN1CC[C@H](CO)[C@@H](O)C1`: -64.63%. Regarding `COc1ccc(C[C@H]2CN(C3CCOCC3)CC[C@@H]2OCC2CC2)cc1`, the INHIBITION was 21.06%. With `O=C(NCCc1nnc2n1CCC2)NCC1(c2cccc(F)c2)CC1`, the INHIBITION was determined as -14.15%.

For `COc1ccc(CC(=O)N2Cc3nccn3CC(CN(C)C)C2)cc1` (stereo not drawn), the INHIBITION is recorded as 35.26%.

`O=C(NCCc1cccs1)[C@]12COC[C@H]1CN(c1ncccn1)C2`: the INHIBITION is 44%.

For the compound `CNC(=O)CS(=O)(=O)C1CCN(S(=O)(=O)c2ccccc2Br)CC1`, the INHIBITION stood at 27.5%.
